Screen size: about 5,500 compounds; about 2,000 (36%) were called active. About 18% were inconclusive and are not listed. No stated cut-off is given here; in the data, active means normalized growth mostly below about 0.91 (no sharp cut-off); inconclusive means no clear call, values can overlap the other calls; inactive means mostly above about 0.92. The list shows a part of the results.
Test: chemical genetic growth profiling, strain panel (AID 1159580);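 further: tested at 20 µM; growth read once vehicle control cultures reached saturation at 30 °C; 1 = growth at the plate median or of vehicle wells; lower values mean less growth of the strain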
Conditions: growth OD
[1] = S. cerevisiae deletion strains, locus YAL013W, strain DEP1, hits give low values
[2] = S. cerevisiae deletion strains, locus YAL040C, strain CLN3, hits give low values
[3] = S. cerevisiae deletion strains, locus YCL061C, strain MRC1 (second series), hits give low values
[4] = S. cerevisiae deletion strains, locus YDR150W, strain NUM1, hits give low values
[5] = S. cerevisiae deletion strains, locus YDR363W, strain ESC2, hits give low values
[6] = S. cerevisiae deletion strains, locus YER002W, strain NOP16, hits give low values
[7] = S. cerevisiae deletion strains, locus YJR075W, strain HOC1, hits give low values
[8] = S. cerevisiae deletion strains, locus YMR307W, strain GAS1, hits give low values
[9] = S. cerevisiae deletion strains, locus YNL153C, strain GIM3, hits give low values
[10] = S. cerevisiae deletion strains, locus YNL175C, strain NOP13, hits give low values
[11] = S. cerevisiae deletion strains, locus YNL197C, strain WHI3, hits give low values
[12] = S. cerevisiae deletion strains, locus YNL224C, strain SQS1, hits give low values
[13] = S. cerevisiae deletion strains, locus YOR083W, strain WHI5 (second series), hits give low values
[14] = S. cerevisiae deletion strains, locus YPL055C, strain LGE1, hits give low values
[15] = S. cerevisiae deletion strains, locus YPL241C, strain CIN2, hits give low values
[16] = S. cerevisiae deletion strains, locus YGR078C, strain PAC10, hits give low values
[17] = S. cerevisiae deletion strains, locus YNL322C, strain KRE1, hits give low values
[18] = S. cerevisiae deletion strains, locus YBR229C, strain ROT2, hits give low values
[19] = S. cerevisiae deletion strains, locus YCL061C, strain MRC1, hits give low values
[20] = S. cerevisiae deletion strains, locus YDL101C, strain DUN1, hits give low values
[21] = S. cerevisiae deletion strains, locus YDL134C, strain PPH21, hits give low values
[22] = S. cerevisiae deletion strains, locus YEL061C, strain CIN8, hits give low values
[23] = S. cerevisiae deletion strains, locus YHR030C, strain SLT2, hits give low values
[24] = S. cerevisiae deletion strains, locus YHR087W, strain rtc3, hits give low values
[25] = S. cerevisiae deletion strains, locus YJR043C, strain POL32, hits give low values
[26] = S. cerevisiae deletion strains, locus YKL190W, strain CNB1, hits give low values
[27] = S. cerevisiae deletion strains, locus YLR039C, strain RIC1, hits give low values
[28] = S. cerevisiae deletion strains, locus YLR058C, strain SHM2 (second series), hits give low values
[29] = S. cerevisiae deletion strains, locus YLR085C, strain ARP6, hits give low values
[30] = S. cerevisiae deletion strains, locus YLR262C, strain YPT6, hits give low values
[31] = S. cerevisiae deletion strains, locus YML094W, strain GIM5, hits give low values
[32] = S. cerevisiae deletion strains, locus YMR219W, strain ESC1, hits give low values
[33] = S. cerevisiae deletion strains, locus YMR263W, strain SAP30, hits give low values
[34] = S. cerevisiae deletion strains, locus YNL298W, strain CLA4 (second series), hits give low values
[35] = S. cerevisiae deletion strains, locus YNR030W, strain Alg12, hits give low values
[36] = S. cerevisiae deletion strains, locus YPR135W, strain CTF4, hits give low values
[37] = S. cerevisiae strains, strain wild type, hits give low values

Measured: normalized growth

COC1(C2=NCCN2)COc2ccccc2O1 (stereo not drawn)
inactive: [1] 1 | [2] 1.01 | [3] 1.01 | [4] 1.02 | [5] 0.995 | [6] 1 | [7] 1.01 | [8] 0.998 | S. cerevisiae deletion strains, locus YNL128W, strain TEP1, hits give low values 0.995 | [9] 1.03 | [10] 1 | [11] 1.01 | [12] 1.01 | [13] 1.02 | [14] 0.996 | [15] 1.01

Nn1nnc2ccccc21
inactive: [1] 1.01 | [2] 1.02 | [3] 1.01 | [5] 1 | [6] 1.01 | [16] 1.01 | [10] 0.991 | [11] 1.01 | [12] 0.998 | [17] 1.02 | [13] 0.998 | [14] 1.02

FC(F)(F)c1cc(NC2=NCCN=C(Nc3cc(C(F)(F)F)cc(C(F)(F)F)c3)SS2)cc(C(F)(F)F)c1
inactive: [1] 1.01 | [18] 1.01 | [19] 0.997 | [20] 0.993 | [21] 0.999 | [4] 1.04 | [22] 1 | [16] 1 | [23] 0.952 | [24] 0.997 | [25] 0.993 | [7] 0.989 | [26] 1.01 | [27] 0.977 | [28] 1.01 | [29] 0.978 | [30] 0.979 | [31] 0.975 | [32] 1 | [33] 1.02 | [8] 0.916 | [9] 1.02 | [34] 1.01 | [17] 1 | [35] 0.988 | [14] 1.05 | [15] 0.99 | [36] 0.95 | [37] 1.01

N#CCCNc1cc(C(F)(F)F)cc(C(F)(F)F)c1
inactive: [1] 0.98 | [18] 0.985 | [19] 0.96 | [20] 0.986 | [21] 0.99 | [4] 0.96 | [22] 0.975 | [16] 0.947 | S. cerevisiae deletion strains, locus YGR229C, strain SMI1, hits give low values 0.981 | [23] 0.867 | [24] 0.989 | S. cerevisiae deletion strains, locus YJL187C, strain SWE1, hits give low values 0.986 | [25] 0.97 | [26] 0.981 | [27] 0.848 | [28] 1.01 | [29] 0.837 | [30] 0.844 | [31] 0.918 | [32] 0.987 | [33] 0.991 | [8] 0.903 | [9] 0.96 | [34] 0.954 | [17] 0.957 | [35] 0.902 | [14] 0.893 | [15] 0.947 | [36] 0.801 | [37] 0.991
active: [7] 0.883
